Screen size: about 320,000 compounds; about 2,100 (0.66%) were called active. Roughly 53% stayed inconclusive and do not appear here. The call rests on the fitted dose curve; in most records, active means well fitted inhibition curve with a large enough effect in the signal ratio, with a control signal flat (not every such curve was filed as active); inconclusive means small, poorly fitted or top-dose-only effect, or effect the other way, or a change in a side signal; inactive means flat fitted curve, though single readings scatter; the % refers to the signal ratio. Many of the other results were omitted from the sample, so actives are more common in it than they were.
Potency means the concentration at half of the fitted maximal effect.

The assay is described as follows: qHTS Assay for Lipid Storage Modulators in Drosophila S3 Cells.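 On cell number change: cells counted by Cell Tracker Red CMTPX staining in the red channel.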 As to conditions: BODIPY lipid droplet fluorescence, 18-24 h, cells fed with added oleic acid; cell number change: measured here: cell count max response; series mostly up to 46.1 µM. From the text:
NIH Molecular Libraries Probe Production Centers Network [MLPCN] NIH Chemical Genomics Center [NCGC] MLPCN Grant: 1 R03 MH085686-01 Assay Submitter (PI): Beller, Mathias; Max-Planck-Institut fur Biophysikalische Chemie NCGC Assay Overview: Storing lipids as a reservoir for energy or the anabolism of elementary metabolites is a common feature of probably all cells and is conserved from bacteria to humans. The universal cellular lipid storage organelle is the so-called lipid storage droplet (LD). Although ubiquitous, LDs share a simple structure composed of a hydrophobic core that harbors the storage lipids, which is shielded by a droplet-specific phospholipid monolayer to which proteins are attached. The current model of LD biogenesis involves an incorporation of the lipid core into the membrane leaflets of the endoplasmic reticulum (ER) followed by a subsequent budding-like maturation of a LD, which ultimately pinches off. Once released, LD volume can increase by localized lipogenesis or fusion of existing droplet. Storage lipids are re-mobilized enzymatically by lipase activity. Lipase regulation in the adipocyte is heavily studied and involves multiple components including catecholamine signaling, the LD-associated proteins Perilipin and comparative gene identification (CGI-58) and at least two lipases named hormone sensitive lipase (HSL) and adipocyte triglyceride lipase (ATGL). LD regulation outside of the adipocyte is poorly understood and only few components are known. However, there is an urgent need to learn more about ectopic fat depots as mislocalized storage of lipids, for example in the liver or muscle, is an eminent health problem associated with insulin resistance or the metabolic syndrome. We developed a laser-scanning cytometer assay to enable 1,536-well screening and combined the results of the small molecules screen with an RNAi database based on lipid storage.
Triacsin C (Sigma-Aldrich T-4540), an inhibitor of long-chain fatty acyl CoA synthetase that blocks synthesis of triglycerides, was used as a positive control for lipid under-storage. A total of 23 nL of compound solution of different concentrations were transferred to the assay plates using a Kalypsys pin tool equipped with a 1,536-pin array containing 10-nL slotted pins (FP1S10, 0.457-mm diameter, 50.8 mm long; V&P Scientific). One microliter of oleic acid (400 uM) was added, and the plate was lidded with stainless steel rubber gasket lined lids containing pinholes. […] Fluorescence was detected by excitation of the fluorophores with a 488-nm laser on an Acumen Explorer (TTP Lab Tech). The total intensity in channel 2 (500-530 nm) reflected lipid droplet accumulation. Cells were detected using channel 3 (575-640 nm) with 5-um width and 100-um depth filters. The ratio of the number of objects in PMT channel 2 over the number of objects in PMT channel 3 was also calculated. Percent activity was computed relative to an internal control (100% inhibited lipid droplet deposition due to the presence of 20 uM Triacsin C), which was added to 32 wells/plate.
As to `O=C(CBr)Nc1c2c(nn1-c1ccccc1)CSC2`, the Potency result was “inactive” and the cell number change is 23.5%.

Regarding `Cc1ccccc1CNS(=O)(=O)c1c(C)[nH]c(C)c1C(=O)N1CCCCC1`, the Potency entry is “inactive” and the cell number change is -3.58%. The like results for `O=C(CCc1nnc(COc2ccccc2)o1)NCc1ccccc1` were, in that order, “inactive” and -8.23%. For the molecule `COc1ccc(OCCCC(=O)Nc2cc([N+](=O)[O-])ccc2C)cc1`, the Potency is 14.6 µM (active) and the cell number change is -3.49%. In the same order, the values of `CCN(CC)C1CCS(=O)(=O)C1` (stereo not drawn) are “inactive” and 22.1%. In the same order, the values of `COc1ccc(N2CCN(CC(=O)c3ccccc3)CC2)cc1` are “inactive” and 8.26%. The like results for `Cc1cccc(C(=O)Nc2ccc(C)c(OC(=O)c3cccc(C)c3)c2)c1` were, in that order, “inactive” and -20.4%. For `COc1ccc(NC(=O)CCS(=O)(=O)c2ccc(Cl)cc2)cc1`, the Potency result is “inactive”.

As for `CCc1nn(CCCC(=O)NCc2ccco2)c(=O)c2cc3occc3n12`, the Potency entry is “inactive” and the cell number change is -6.49%. The like results for `CC(C(=O)NC1CCCC1)N(C(=O)Cn1nnc(-c2ccc(F)cc2)n1)c1ccccc1F` (stereo not drawn) were, in that order, “inactive” and -1.32%. In the case of `CCc1nccn1S(=O)(=O)c1cc(OC)ccc1OC`, the Potency result was “inactive”.

As to `CN1C/C(=C/c2ccncc2)C(=O)/C(=C/c2ccncc2)C1`, the Potency entry was “inactive” and the cell number change turned out to be 15.3%. Regarding `C/C(=N\NC(=O)CCc1ccc(S(=O)(=O)N2CCOCC2)cc1)c1ccc(OC(F)F)cc1`, the Potency was 11.6 µM (active) and the cell number change came out at -28.6%.

For `Cc1ccc(SCC(=O)OCC(=O)NC(C)c2ccc(Br)cc2)cc1` (stereo not drawn), the Potency result is “inactive” and the cell number change was -2.31%. For `CCOC(=O)C1CCN(C(=O)c2cc(COc3ccc(OC)c4ccccc34)on2)CC1`, the Potency result was “inactive” and the cell number change came out at 0.306%. In the same order, the values of `CCOCCCNC(=O)C1CCCN1C(=O)NC1CCCCC1` (stereo not drawn) are 20.6 µM (active) and -3.91%.

With `N#Cc1c(Cl)nc(SCc2ccccc2)nc1-c1ccccc1`, the Potency result was “inactive” and the cell number change is -2.68%. In the same order, the values of `CCC(C)c1ccc(S(=O)(=O)N2CCN3CCCC3C2)cc1` (stereo not drawn) are “inactive” and -6.32%. `Cc1cccc(C(=O)Nc2nnc(S(=O)(=O)N3CCOCC3)s2)c1`: the Potency entry is “inactive” and the cell number change was -0.612%.

In the case of `Cc1cccc(OCCC(=O)NNC(=O)c2ccoc2C)c1`, the Potency result is “inactive” and the cell number change is -9.1%. In the same order, the values of `Cc1cc(S(=O)(=O)NCC(C)C)ccc1OCC(=O)NCc1ccco1` are “inactive” and 21.6%. The like results for `CCNC(=O)CSc1nc(-c2ccc(F)cc2)cs1` were, in that order, “inactive” and 6.04%.

Consider `Cc1cc(=O)oc2cc(OC(C)C(=O)NCCCn3ccnc3)ccc12` (stereo not drawn), for which the Potency result is “inactive” and the cell number change came out at 5.93%. The like results for `CC(C)C(=O)Nc1ccccc1-c1nc2ccccc2[nH]c1=O` were, in that order, “inactive” and -27.6%.

Take `CCCCC[C@H](O)/C=C/[C@@H]1[C@@H](C/C=C\CCCC(=O)OC)[C@@H](O)C[C@H]1O`: the Potency result was “inactive” and the cell number change was 2.9%. The like results for `O=[N+]([O-])C1=CC=C2C(=NC3(CCCCC3)N2O)C1=NCCO` were, in that order, “inactive” and -8.38%.

Regarding `CSc1nc(-c2ccc(C)cc2)nc(C(Cl)Cl)n1`, the Potency result was “inactive” and the cell number change was found to be 10.6%. Take `O=C(c1ccc(N2CCN(C(=O)c3ccccc3Br)CC2)cc1)c1cccc(F)c1`: the Potency result is “inactive” and the cell number change came out at -10.8%. As for `O=C1NCCN1C(=O)c1cccc(Cl)c1`, the Potency result was “inactive” and the cell number change is 4.49%. Consider `COc1cccc(C(=O)NC23CC4CC(CC(C4)C2)C3)c1`, for which the Potency entry was “inactive” and the cell number change was 26.5%.

Turning to `COc1ccc(S(=O)(=O)N(CC(=O)Nc2cccnc2)c2ccccc2OC)cc1`, the Potency result was “inactive”.

For the molecule `COC(=O)c1sccc1S(=O)(=O)NC(C)c1cnn(-c2ccc(OC)cc2)c1C` (stereo not drawn), the Potency entry was “inactive” and the cell number change turned out to be 19.6%. The like results for `CC12CCC(=O)C=C1CCC1C2C(=O)CC2(C)C1CCC2(O)C(=O)CO` (stereo not drawn) were, in that order, 16.4 µM (active) and -13.5%. Turning to `COc1cc(/C=C2/C(=O)N(c3ccc(Br)cc3)N=C2C)cc([N+](=O)[O-])c1O`, the Potency entry is “inactive”.

Turning to `N#CN=C1CCCCCN1CC(N)=O`, the Potency is 0.731 µM (active) and the cell number change is -10.9%.

With `CCn1c(SC)nnc1-c1sc2cc(Cl)ccc2c1Cl`, the Potency result was “inactive” and the cell number change is -4.88%.

As for `CC(C)c1ccc(/C=C2\SC(=O)N(CC(=O)NC3CCS(=O)(=O)C3)C2=O)cc1` (stereo not drawn), the Potency is 2.59 µM (active) and the cell number change is -27.6%. The like results for `Cc1ccc2c(CN3CC(C)CC(C)C3)cc(=O)oc2c1` (stereo not drawn) were, in that order, 1.16 µM (active) and 4.5%. Turning to `CCOc1ccc(CCNC(=O)c2ccc(=O)[nH]c2)cc1OCC`, the Potency result is “inactive” and the cell number change was found to be 0.381%.

Consider `C=CCC1(N(C(C)=O)c2ccccc2C)CCCCC1`, for which the Potency result is “inactive” and the cell number change turned out to be -21.1%. In the same order, the values of `CCOc1ccc(C(C(=O)NCC2CCCO2)N(Cc2cccnc2)C(=O)c2snc(C(N)=O)c2N)cc1` (stereo not drawn) are “inactive” and -2.82%. In the case of `CC(=C/c1ccccc1)/C=N/NC(=O)c1ccccn1`, the Potency result was “inactive” and the cell number change was 10.8%.

Regarding `Cc1ccccc1NC(=O)c1onc2c1CCCC2`, the Potency was 25.9 µM (active). On the same count and under the same terms, the result for `CCc1cc2c(=O)c(-c3nc4ccccc4n3C)c(C)oc2c(CN2CCOCC2)c1O` reads “inactive”.

For the molecule `Cc1ccc(C2C(C(=O)c3cc4ccccc4o3)=C(O)C(=O)N2CCN2CCOCC2)cc1` (stereo not drawn), the Potency entry was “inactive” and the cell number change was -0.236%. The like results for `CCCN(CC(=O)Nc1ccccc1C)C(=O)c1ccc(N2CCCCC2)c([N+](=O)[O-])c1` were, in that order, “inactive” and -25%.

For the molecule `N=C(N)Sc1nc(N2CCCCC2)nc(N2CCCCC2)n1`, the Potency entry was “inactive” and the cell number change was determined as 2.17%.

The values are drawn from PubChem BioAssay AID2685 (National Center for Advancing Translational Sciences (NCATS), 2010).
